Experimental data reported in PubChem BioAssay (Tox21).
Results filed as inconclusive are left out. Activity calls are given as the source filed them. Unless noted, calls come from the whole dose curve; as a rule, active = well fitted curve in the direction sought with a large enough effect in the repeat runs; inconclusive = weak or mixed curves; inactive = no such curve, though single readings can be large; an effect the other way counts as inactive or inconclusive.

Tests used:
[1] = qHTS assay to identify small molecule agonists of the vitamin D receptor (VDR) signaling pathway - cell viability counter screen (AID 743224); note: series mostly up to about 63 µM; % is set by controls: 0 for no effect and ±100 for the full control effect; nearly all actives have a fitted effect of over 50% in size
How it was run: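 Cytotoxicity counter screen: VDR-bla cells, 16 h compound exposure at 37C, 5% CO2; CellTiter-Glo luminescence, 30 min RT, same wells as bla read.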

[2] = qHTS assay to identify small molecule antagonists of the vitamin D receptor (VDR) signaling pathway - cell viability counter screen (AID 743225); note: % is set by controls: 0 for no effect and ±100 for the full control effect; nearly all actives have a fitted effect of over 50% in size
How it was run: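 VDR-bla HEK 293T cells, 4 h pre-incubation at 37C, then compound plus 1-alpha,25-dihydroxyvitamin D3 (3 nM final) for 16 h. After the beta-lactamase FRET read, CellTiter-Glo was added to the same wells; luminescence after 30 min at room temperature.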

[3] = qHTS assay to identify small molecule agonists of the NFkB signaling pathway (AID 1159509; active = well fitted curve in the direction sought with a large enough effect in the signal ratio in the repeat runs, not every such curve was filed as active; the % refers to the signal ratio; note: series mostly up to about 61 µM; % is set by controls: 0 for no effect and ±100 for the full control effect)
How it was run: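 Readout: FRET fluorescence, 405 nm excitation, 460/530 nm emission; beta-lactamase expression disrupts FRET. Cells: ME-180 stably carrying NF-kB-driven bla reporter. Compound exposure 5 hr, 37 C, 5% CO2.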

[4] = qHTS assay to identify small molecule agonists of the NFkB signaling pathway - cell viability counter screen (AID 1159515; calls by dose curve; note: series mostly up to about 61 µM; % is set by controls: 0 for no effect and ±100 for the full control effect; nearly all actives have a fitted effect of over 55% in size)
How it was run: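 ME-180 NFkB-bla cells, 2,000/well; overnight attach; compound 5 hr, 37 C/5% CO2; LiveBLAzer substrate 1.5 hr RT; then CellTiter-Glo in same wells, 30 min RT, luminescence read.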

[5] = qHTS assay to identify small molecule agonists of the endoplasmic reticulum stress response signaling pathway (AID 1159516; active = well fitted activation curve with a large enough effect in the signal ratio in the repeat runs, not every such curve was filed as active; the % refers to the signal ratio; note: % is set by controls: 0 for no effect and ±100 for the full control effect)
How it was run: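 HeLa ESRE-bla reporter line; cpd 5 h, 37 C/5% CO2; LiveBLAzer B/G FRET substrate 2 h RT; ex 405, em 460/530 nm.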

[6] = qHTS assay to identify small molecule agonists of the endoplasmic reticulum stress response signaling pathway - cell viability counter screen (AID 1159517; calls by dose curve;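 note: HeLa cells carrying an ER stress response element beta-lactamase reporter; series mostly up to about 61 µM; % is set by controls: 0 for no effect and ±100 for the full control effect; nearly all actives have a fitted effect of over 50% in size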)
How it was run: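 Steps: seed 1,500 ESRE-bla HeLa cells per well; incubate overnight at 37 C, 5% CO2; add compounds in DMSO for 5 hr; run FRET substrate 2 hr RT; add CellTiter-Glo, wait 30 min, read luminescence.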

[7] = qHTS assay to identify small molecule antagonists of the retinoid-related orphan receptor gamma (ROR-gamma) signaling pathway - cell viability counter screen (AID 1159520); note: % is set by controls: 0 for no effect and ±100 for the full control effect; nearly all actives have a fitted effect of over 50% in size
How it was run: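 Tet-on ROR gamma CHO cells were given compounds for 2 hr, then doxycycline hyclate at 1 uM final, and incubated 16 hr at 37 C. Viability was measured as ATP content by CellTiter-Glo luminescence.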

[8] = biological target: Nuclear receptor ROR-gamma (Homo sapiens) (UniProt P51449); assay: qHTS assay to identify small molecule antagonists of the retinoid-related orphan receptor gamma (ROR-gamma) signaling pathway (AID 1159521)
How it was run: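 Tet-on RORγ CHO cells carrying a ROR response element–luciferase reporter were pretreated with compounds for 2 h, then induced with 1 uM (final) doxycycline hyclate for 16 h at 37 C. Antagonism was read as decreased ONE-Glo luminescence.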

[9] = qHTS assay to identify small molecule agonists of the AP-1 signaling pathway - cell viability counter screen (AID 1159525; calls by dose curve; note: nearly all actives have a fitted effect of over 55% in size)
How it was run: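 Same-well cytotoxicity counter screen of the Tox21 10K library in ME-180 cells. The readout is ATP-dependent luminescence after 5 h compound treatment. Data are normalised to DMSO and tetra n-octyl ammonium bromide controls.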

[10] = qHTS assay to identify small molecule agonists of the AP-1 signaling pathway (AID 1159526; calls by dose curve; note: % is set by controls: 0 for no effect and ±100 for the full control effect)

CC1(C)Oc2ccc(C#N)cc2[C@@H](N2CCCC2=O)[C@@H]1O
inactive: outcome [1] | outcome [2] | outcome [3] | outcome [4] | outcome [5] | outcome [6] | outcome [7] | outcome [8] | outcome [9] | outcome [10]

C=C(C)[C@@H]1CC=C(C)C(=O)C1
inactive: outcome [1] | outcome [2] | outcome [3] | outcome [4] | outcome [5] | outcome [6] | outcome [7] | outcome [8] | outcome [9] | outcome [10]

CC(=O)CC(=O)OC(C)(C)C
inactive: outcome [1] | outcome [2] | outcome [3] | outcome [4] | outcome [5] | outcome [6] | outcome [7] | outcome [8] | outcome [9] | outcome [10]

COC(=O)c1cc(Cl)cc(Cl)c1
inactive: outcome [1] | outcome [2] | outcome [3] | outcome [4] | outcome [5] | outcome [6] | outcome [7] | outcome [8] | outcome [9] | outcome [10]

O=C[O][Al]([O]C=O)[O]C=O
inactive: outcome [1] | outcome [2] | outcome [3] | outcome [4] | outcome [5] | outcome [6] | outcome [7] | outcome [8] | outcome [9] | outcome [10]

OCC1CCC(CO)CC1 (stereo not given)
inactive: outcome [1] | outcome [2] | outcome [3] | outcome [4] | outcome [5] | outcome [6] | outcome [7] | outcome [8] | outcome [9] | outcome [10]

CCCCOC(=O)C(C)O (stereo not given)
inactive: outcome [1] | outcome [2] | outcome [3] | outcome [4] | outcome [5] | outcome [6] | outcome [7] | outcome [8] | outcome [9] | outcome [10]

CCCCCCCCCCOC(C)=O
inactive: outcome [1] | outcome [2] | outcome [3] | outcome [4] | outcome [5] | outcome [6] | outcome [7] | outcome [8] | outcome [9] | outcome [10]

CCO
inactive: outcome [1] | outcome [2] | outcome [3] | outcome [4] | outcome [5] | outcome [6] | outcome [7] | outcome [8] | outcome [9] | outcome [10]

CCCCOC(=O)[C@H](C)O
inactive: outcome [1] | outcome [2] | outcome [3] | outcome [4] | outcome [5] | outcome [6] | outcome [7] | outcome [8] | outcome [9] | outcome [10]

CN1CCOC(c2ccccc2)c2ccccc2C1 (stereo not given)
inactive: outcome [1] | outcome [2] | outcome [3] | outcome [4] | outcome [5] | outcome [6] | outcome [7] | outcome [8] | outcome [9] | outcome [10]

ONc1ccccc1
inactive: outcome [1] | outcome [2] | outcome [3] | outcome [4] | outcome [5] | outcome [6] | outcome [7] | outcome [8] | outcome [9] | outcome [10]

CCCCCCCCCCCCCCCCCC#N
inactive: outcome [1] | outcome [2] | outcome [3] | outcome [4] | outcome [5] | outcome [6] | outcome [7] | outcome [8] | outcome [9] | outcome [10]

O=C1CCC(=O)N1Cl
inactive: outcome [1] | outcome [2] | outcome [3] | outcome [4] | outcome [5] | outcome [6] | outcome [7] | outcome [8] | outcome [9] | outcome [10]

OC1(c2ccc(Cl)cc2)CCNCC1
inactive: outcome [1] | outcome [2] | outcome [3] | outcome [4] | outcome [5] | outcome [6] | outcome [7] | outcome [8] | outcome [9] | outcome [10]

O=C(O)CSCC(=O)NC1CCSC1=O (stereo not given)
inactive: outcome [1] | outcome [2] | outcome [3] | outcome [4] | outcome [5] | outcome [6] | outcome [7] | outcome [8] | outcome [9] | outcome [10]

CCCCCCC1(C)CCC(=O)O1 (stereo not given)
inactive: outcome [1] | outcome [2] | outcome [3] | outcome [4] | outcome [5] | outcome [6] | outcome [7] | outcome [8] | outcome [9] | outcome [10]

CC(C)OC(=O)OCOP(=O)(CO[C@H](C)Cn1cnc2c(N)ncnc21)OCOC(=O)OC(C)C
inactive: outcome [1] | outcome [2] | outcome [3] | outcome [4] | outcome [5] | outcome [6] | outcome [7] | outcome [8] | outcome [9] | outcome [10]

O=C1c2ccccc2C(=O)c2cc(Cl)ccc21
inactive: activity change, negative = cytotoxicity [1] -4.49% [at 5.95 µM] | viability change, negative = cytotoxic [2] -4.02% [at 6.95 µM] | activation [3] -0.467% [at 6.95 µM] | activity, negative = cytotoxic [4] 13.9% [at 6.95 µM] | activation [5] 0.175% [at 6.95 µM] | activity change, negative = cytotoxicity [6] 0.196% [at 6.95 µM] | activity, negative = cytotoxicity [7] 5.88% [at 8.39 µM] | activity change, negative = inhibition [8] 38.6% [at 8.39 µM] | viability change, negative = cytotoxic [9] 1.45% [at 6.97 µM] | activation [10] -9.9% [at 6.97 µM]

O=Cc1ccccc1Cl
inactive: outcome [1] | outcome [2] | outcome [3] | outcome [4] | outcome [5] | outcome [6] | outcome [7] | outcome [8] | outcome [9] | outcome [10]

CC(CO)(CO)CO
inactive: outcome [1] | outcome [2] | outcome [3] | outcome [4] | outcome [5] | outcome [6] | outcome [7] | outcome [8] | outcome [9] | outcome [10]

CC1=C(O)C(=O)C(C)O1 (stereo not given)
inactive: outcome [1] | outcome [2] | outcome [3] | outcome [4] | outcome [5] | outcome [6] | outcome [7] | outcome [8] | outcome [9] | outcome [10]

CC(=O)CC(=O)Nc1ccc(C)cc1C
inactive: outcome [1] | outcome [2] | outcome [3] | outcome [4] | outcome [5] | outcome [6] | outcome [7] | outcome [8] | outcome [9] | outcome [10]

CCN(CC)CCN
inactive: outcome [1] | outcome [2] | outcome [3] | outcome [4] | outcome [5] | outcome [6] | outcome [7] | outcome [8] | outcome [9] | outcome [10]
